Source: the supplement of paper PMC4380459

System: tubulin (bovine brain)
Assay: tubulin polymerization end-point dOD, fold change relative to DMSO vehicle; higher = more polymerization (stabilization)
Conditions: 50 µM; 60 min; 37 °C
How it was run: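 In 384-well plates, compound at a final 50 μM in 0.5% DMSO was assembled on ice with bovine brain tubulin (4 mg/ml in G-PEM buffer) from the Cytoskeleton HTS-Tubulin polymerization kit, then read at 340 nm every minute for 1 hour at 37°C in a Tecan reader. Each value is the end-point change in optical density as percent fold change versus DMSO vehicle, scaled per run by the means and standard deviations of DMSO and reference-control wells.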

With Cc1ccc(C)c(NC(=O)CSc2nc3cc4c(cc3cc2C#N)OCO4)c1 the “tubulin polymerization end-point dOD” value was 52.6%.

For CCOc1ccc2nc(SCC(=O)Nc3ccccc3CC)c(C#N)cc2c1, the “tubulin polymerization end-point dOD” value was -22.2%.

CCOC(=O)Nc1nc2ccccc2[nH]1 was tested, and the “tubulin polymerization end-point dOD” value was 0.459%.

In the case of CCOC(=O)c1[nH]c(C)c(C(=O)c2cc(F)ccc2F)c1C, the “tubulin polymerization end-point dOD” value is reported as 5.16%.

For Cc1cc(N2CCN(C(=O)c3c[nH]nc3-c3ccccc3)CC2)nc(C(C)C)n1, the “tubulin polymerization end-point dOD” value was -15.2%.

With COc1ccc2nc(SCC(=O)Nc3ccccc3OC)c(C#N)cc2c1 the “tubulin polymerization end-point dOD” value was -9.01%.

With CCCn1c(SCC(=O)Nc2ccccc2OC)nnc1-c1cccnc1 the “tubulin polymerization end-point dOD” value was -56.1%.

For COc1cccc2sc(NC(=O)C3CN(C(C)=O)c4ccccc4O3)nc12 (centres undefined), the “tubulin polymerization end-point dOD” value was -38.1%.

For CC(=O)c1c(C)oc2c1cc(NS(=O)(=O)c1ccc(Cl)cc1)c1ccccc12, the “tubulin polymerization end-point dOD” value was 2.59%.

COc1ccc2nc(SCC(=O)NCCc3ccc(OC)c(OC)c3)c(C)cc2c1 was tested, and the “tubulin polymerization end-point dOD” value was -15%.

Cc1cc2c(cc(C(=O)OCC(=O)NCc3ccco3)n2C)s1 was tested, and the “tubulin polymerization end-point dOD” value was 39.4%.

For O=C(Nc1ncc(Cc2ccccc2)s1)c1cc(Br)c[nH]1, the “tubulin polymerization end-point dOD” value was 2.89%.

O=C(Nc1ccccc1Cl)N(Cc1cccs1)Cc1cc2cc3c(cc2[nH]c1=O)OCCO3 was tested, and the “tubulin polymerization end-point dOD” value was -17.8%.

With COc1ccc(Cl)cc1NC(=O)CSc1nnc(-c2ccncc2)n1-c1ccccc1 the “tubulin polymerization end-point dOD” value was -50.9%.

For Oc1ccccc1-c1nc2ccc(Cl)cn2c1NCc1ccc2c(c1)OCO2, the “tubulin polymerization end-point dOD” value was 7.3%.

N#Cc1ccc(N2CC[NH+](Cc3ccc(-c4ccccc4Cl)s3)CC2)nc1 was tested, and the “tubulin polymerization end-point dOD” value was -56.2%.

O=C1N/C(=N/N=C/c2ccccc2O)SC1Cc1cc(C(F)(F)F)ccc1Cl (centres undefined) was tested, and the “tubulin polymerization end-point dOD” value was -23%.

For Cc1cc2cc(CN(CC3CCCO3)C(=S)Nc3ccccc3)c(=O)[nH]c2cc1C (centres undefined), the “tubulin polymerization end-point dOD” value was -20.3%.

For COc1ccc(CNc2c(-c3ccc(O)cc3O)nc3cnccn23)cc1, the “tubulin polymerization end-point dOD” value was 30.8%.

For CCc1ccccc1NC(=O)CSc1nc2cc3c(cc2cc1C#N)OCO3, the “tubulin polymerization end-point dOD” value was 56.6%.

C/C(=N\NC(=O)c1cccc(F)c1)c1ccc(Br)s1 was tested, and the “tubulin polymerization end-point dOD” value was 9.02%.

For O=C1CCCN1Cc1ccc(-c2ccccc2CNc2ncccn2)cc1, the “tubulin polymerization end-point dOD” value was -32.9%.

With Cc1ccc(NC(=S)N(Cc2cc3ccc(C)cc3[nH]c2=O)CC2CCCO2)cc1 (centres undefined) the “tubulin polymerization end-point dOD” value was 97.9%.

In the case of Cc1cccc2cc(C#N)c(SCC(=O)c3ccc(F)cc3)nc12, the “tubulin polymerization end-point dOD” value is reported as -11.1%.

In the case of COC(=O)Nc1nc2cc(C(=O)c3ccccc3)ccc2[nH]1 [Mebendazole], the “tubulin polymerization end-point dOD” value is reported as 6.22%.

For CN(C)c1ncc(C(=O)Nc2ccc(Oc3ccc4c(c3)OCO4)cc2)cn1, the “tubulin polymerization end-point dOD” value was 8.04%.

For Cc1ccc(/C=N/NC(=O)c2ccc3c(c2)OCO3)cc1, the “tubulin polymerization end-point dOD” value was -38.5%.

With O=C(Nc1ncc(Cc2ccc(Cl)cc2)s1)c1cccnc1 the “tubulin polymerization end-point dOD” value was 7.93%.

CC(=O)c1c(C)oc2c1cc(NS(=O)(=O)c1ccc(C)cc1)c1ccccc12 was tested, and the “tubulin polymerization end-point dOD” value was -58.9%.
